Experimental findings from PubChem BioAssay (NCI) are described below.

This is part of a sample that, as a whole, favours compounds with a hit. Of some 83,000 tested, about 20% had one in any assay.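 Method: cells in 96-well plates; compound added at one concentration; 48 h incubation; percent growth measured; values under 10 scored active.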 Unmarked numbers belong to inactive results. Calls of active or inactive are those of the source.

For one test, the system named is NCI-H522 lung. The experiment in a line: NCI-60 one-dose screen, 48 h (100 = growth as untreated, 0 = no growth, -100 = all killed). The conditions noted are these: 10 µM unless noted.
On to `NCCNc1nc2ccccc2c2c(=O)c3cc(F)cc(Cl)c3sc12`, for which the growth was -44.8% (active).
In the case of `C=C1C(=O)O[C@H]2[C@H]1CC/C(COC(=O)/C=C\C(=O)O)=C\CC[C@@]1(C)O[C@@H]21`, the growth was 97.5%.
On to `COc1ccccc1C(=O)/C=C/c1ccccc1`, for which the growth is 81.8%.
On the same count and under the same terms, the value for `Cn1cc([C@@H]2Nc3ccc4[nH]ncc4c3[C@H]3[C@H]4CCC(C4)[C@H]32)c(C(F)(F)F)n1` was 2.48% (active); that for `N#Cc1c(N)nc2c(c1N)C(c1ccc(F)cc1)c1ccc(N)cc1O2` (stereo unspecified) was 86.4%; that for `O=C(CN1C=NC2C(N3CCOCC3)=NC=NC21)c1ccc(Br)cc1` (stereo unspecified) was 87.2%.
The same measure, in the same setting: the value for `CCCCN1CCN(c2ccc3nc(-c4ccc5nc(-c6ccc(OCC)cc6)[nH]c5c4)[nH]c3c2)CC1` was 68.8%.
On the same count and under the same terms, next, `CCN(CCO)CCNc1ccc(C)c2sc3cc(Cl)ccc3c(=O)c12`: 50.2%; `Cc1nn(-c2nc3ccccc3[nH]2)c2c1C(c1ccc(OCC(N)=O)cc1)CC(=O)N2` (stereo unspecified): 100%; `COC(=O)/C(CCC=C(C)C)=C1\[C@@H](OC(C)=O)C[C@@]2(C)[C@H]1C[C@@H](O)[C@H]1[C@@]3(C)CC[C@H](NCCO)[C@@H](C)[C@@H]3CC[C@@]12C`: 99.9%.
On to `CCCc1c(C)c2sc(=O)[nH]c2[nH]c1=O`, for which the growth was 96%.
The same measure, in the same setting: the value for `O=C(/C=C/c1ccc(Cl)cc1)c1ccc(Nc2nc(NCCO)nc(Nc3ccc(Cl)cc3)n2)cc1` was 77.8%; that for `COc1cccc2c(=O)c3c(sc12)c(NCCCNCCO)nc1ccccc13` was 60.9%; that for `CCCCc1ccc(NS(=O)(=O)c2cc3c4c(c2)CCN4C(=O)CC3)cc1` was 13.9%.
Same read-out and setting: the value for `O=C1/C(=C/c2ccc(O)cc2)COc2ccc(O)cc21` was 87.7%; that for `Cc1cc(Nc2ccc(OCc3ccccc3)cc2)nc2cc(O)ccc12` was 53.2%.
Same read-out and setting: next, `O=C(c1nc2ccccc2[nH]1)C1[C@@H](c2cccc(O)c2)C2CC3CCCCC3N2[C@@]12C(=O)Nc1cc(Cl)ccc12` (stereo partly specified): 51.9%; `O=c1oc2ccc(Br)cc2c(=O)n1-c1ccc(Br)cc1F`: 6.36% (active).
For `O=C(/C=C/c1ccc(C(F)(F)F)cc1)c1ccc(Nc2nc(NCCO)nc(N3CCOCC3)n2)cc1`, the growth is 45.6%.
The same measure, in the same setting: next, `C#CCn1cc(C=C2C(=O)N(C)C(=O)N(C)C2=O)c2cc(Cl)ccc21`: 88.7%; `COc1ccc(/C=C2/SC(=O)N(CC(=O)N3CCN(c4cc5c(cc4F)c(=O)c(C(=O)O)cn5C4CC4)CC3)C2=O)cc1`: 87.1%; `CCOC(=O)C1=C(C)N=c2s/c(=C\c3ccccc3O)c(=O)n2C1c1ccc(OC)c2ccccc12` (stereo unspecified): -36.2% (active).
Still for that read-out and setting: next, `Nc1ccc(-c2ccc(-c3ccccc3N)c3[nH]c4ccccc4c23)cc1`: 46.4%; `CCOC(=O)c1c2c(n3cccc(Cl)c13)C(=O)c1ncccc1C2=O`: 81.3%; `O=C(Nc1ccc(C23CC4CC(CC(c5ccccc5)(C4)C2)C3)cc1)c1cccs1`: 59.9%.
Consider `Cc1ccc2sc3c(NCCCNCCO)nc4ccccc4c3c(=O)c2c1`, for which the growth is 27.2%.
The same measure, in the same setting: next, `COc1ccccc1N1CCN(C(CNS(=O)(=O)c2ccc(Cl)cc2)c2cccnc2)CC1` (stereo unspecified): 110%; `CCn1c(-c2nonc2Nc2ccc(OC)cc2)nc2ccccc21`: 89%; `O=C(Nc1ccc(N2CCNCC2)cn1)c1[nH]ncc1Nc1ncnc2sc3c(c12)CCC3`: 35.9%.
Same read-out and setting: the value for `O=C(/C=C/c1cccc(Cl)c1)OCc1ccc2cc1OCC#C/C=C\C#CCO2` was 83.2%; that for `C[n+]1c2ccccc2nc2ccc(NCCO)cc21` was 92.2%.
Turning to `Nc1nc2c(ncn2[C@@H]2O[C@H](CS)[C@@H](O)[C@H]2O)c(=O)[nH]1`, the growth is 97.4%.
On the same count and under the same terms, the value for `Cn1c(C(=O)c2cccc3ccccc23)nc2ccccc21` was -4.82% (active); that for `CC/C(=C(\CC)c1ccc(OCC[N+](C)(C)C)cc1)c1ccc(OC)cc1` was 32.7%; that for `O=C(Nc1ccc(F)cc1F)c1cc(I)ccc1O` was -12.4% (active).
`CC(C)Cn1c2c(c(=S)[nH]c1=O)CCC2`: the growth is 96.1%.
The same measure, in the same setting: the value for `CNCCNc1nc2ccccc2c2c(=O)c3cccc(C)c3sc12` was 27.8%; that for `COC(=O)c1c2c(c(C)[n+]([O-])c1C)C(=O)C(NCc1ccc(F)c(F)c1)=CC2=O` was 22%.
Same read-out and setting: the value for `O=C(Cn1cc(COc2ncnc3c2cnn3-c2ccccc2)nn1)Nc1ccccn1` was 87.6%.

Another test relates to A549/ATCC NSCLC. The description is as above. The conditions noted are these: 10 µM unless noted.
In the case of `NCCNc1nc2ccccc2c2c(=O)c3cc(F)cc(Cl)c3sc12`, the growth was -72.9% (active).
`C=C1C(=O)O[C@H]2[C@H]1CC/C(COC(=O)/C=C\C(=O)O)=C\CC[C@@]1(C)O[C@@H]21`: the growth was 105%.
The same measure, in the same setting: the value for `CCCCN1CCN(c2ccc3nc(-c4ccc5nc(-c6ccc(OCC)cc6)[nH]c5c4)[nH]c3c2)CC1` was 86.5%; that for `O=C(/C=C/c1ccc(Cl)cc1)c1ccc(Nc2nc(NCCO)nc(Nc3ccc(Cl)cc3)n2)cc1` was 51.2%.
For the molecule `COc1cccc2c(=O)c3c(sc12)c(NCCCNCCO)nc1ccccc13`, the growth was 34.5%.
Still for that read-out and setting: the value for `O=c1oc2ccc(Br)cc2c(=O)n1-c1ccc(Br)cc1F` was 13%; that for `O=C(/C=C/c1ccc(C(F)(F)F)cc1)c1ccc(Nc2nc(NCCO)nc(N3CCOCC3)n2)cc1` was 13.1%.
On to `Cc1ccc2sc3c(NCCCNCCO)nc4ccccc4c3c(=O)c2c1`, for which the growth was 0.19% (active).
On the same count and under the same terms, next, `Nc1nc2c(ncn2[C@@H]2O[C@H](CS)[C@@H](O)[C@H]2O)c(=O)[nH]1`: 96.6%; `CNCCNc1nc2ccccc2c2c(=O)c3cccc(C)c3sc12`: 35.7%; `COC(=O)c1c2c(c(C)[n+]([O-])c1C)C(=O)C(NCc1ccc(F)c(F)c1)=CC2=O`: 8.81% (active).
On the same count and under the same terms, the value for `O=C(Cn1cc(COc2ncnc3c2cnn3-c2ccccc2)nn1)Nc1ccccn1` was 94.2%.
